Reference: PubChem BioAssay AID1159580 (chemical genetic matrix, 2015)
Where “and” joins values, the source holds several entries; their conditions need not be identical. Identical values can stand only once. The whole screen tested about 5,500 compounds, of which about 2,000 (36%) were called active. Roughly 18% stayed inconclusive and do not appear here. Rule as the data show it: active = normalized growth mostly below about 0.91 (no sharp cut-off); inconclusive = no clear call, values can overlap the other calls; inactive = mostly above about 0.92. The list shows a part of the results.

Assay: chemical genetic growth profiling, strain panel (AID 1159580);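 also: tested at 20 µM; growth read once vehicle control cultures reached saturation at 30 °C; 1 = growth at the plate median or of vehicle wells; lower values mean less growth of the strain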
Conditions: S. cerevisiae deletion strains, growth OD

Measured: normalized growth

COC(=O)C(N)CS (stereo unspecified)
inactive: locus YAL013W, strain DEP1, stronger effect = lower value 0.991 | locus YAL021C, strain ccr4, stronger effect = lower value 0.93 | locus YAL026C, strain drs2, stronger effect = lower value 0.967 | locus YAL030W, strain snc1, stronger effect = lower value 0.993 | locus YBL061C, strain skt5, stronger effect = lower value 0.998 | locus YBR009C, strain hhf1, stronger effect = lower value 0.958 | locus YBR021W, strain FUR4, stronger effect = lower value 0.994 | locus YBR023C, strain chs3, stronger effect = lower value 1.02 | locus YBR171W, strain sec66, stronger effect = lower value 0.984 | locus YBR229C, strain ROT2, stronger effect = lower value 0.992 | locus YBR231C, strain swc5, stronger effect = lower value 0.974 | locus YBR279W, strain paf1, stronger effect = lower value 1.01 | locus YCL011C, strain gbp2, stronger effect = lower value 0.996 | locus YCL016C, strain dcc1, stronger effect = lower value 1.04 | locus YCL029C, strain bik1, stronger effect = lower value 0.964 | locus YCL069W, strain vba3, stronger effect = lower value 0.954 | locus YCR088W, strain abp1, stronger effect = lower value 0.982 | locus YDL005C, strain med2, stronger effect = lower value 1 | locus YDL035C, strain GPR1, stronger effect = lower value 0.978 | locus YDL040C, strain nat1, stronger effect = lower value 0.99 | locus YDL074C, strain BRE1, stronger effect = lower value 0.98 | locus YDL101C, strain DUN1, stronger effect = lower value 0.984 | locus YDL134C, strain PPH21, stronger effect = lower value 0.977 | locus YDL185W, strain tfp1, stronger effect = lower value 0.966 | locus YDL192W, strain arf1, stronger effect = lower value 0.975 | locus YDR001C, strain nth1, stronger effect = lower value 0.984 | locus YDR069C, strain doa4, stronger effect = lower value 0.959 | locus YDR101C, strain arx1, stronger effect = lower value 0.985 | locus YDR137W, strain rgp1, stronger effect = lower value 0.924 | locus YDR150W, strain NUM1, stronger effect = lower value 0.996 | locus YDR159W, strain sac3, stronger effect = lower value 0.929 | locus YDR162C, strain NBP2, stronger effect = lower value 0.985 | locus YDR195W, strain ref2 1.03 | locus YDR297W, strain sur2, stronger effect = lower value 0.98 | locus YDR318W, strain mcm21, stronger effect = lower value 0.93 | locus YDR334W, strain swr1, stronger effect = lower value 0.959 | locus YDR335W, strain msn5, stronger effect = lower value 0.995 | locus YDR388W, stronger effect = lower value 0.951 | locus YDR392W, strain spt3, stronger effect = lower value 0.806 | locus YDR502C, strain sam2, stronger effect = lower value 0.98 | locus YEL003W, strain gim4, stronger effect = lower value 0.966 | locus YEL037C, strain rad23, stronger effect = lower value 0.978 | locus YEL061C, strain CIN8 (second series), stronger effect = lower value 0.966 | locus YEL061C, strain CIN8, stronger effect = lower value 0.997 | locus YER015W, strain faa2, stronger effect = lower value 0.997 | locus YER016W, strain bim1, stronger effect = lower value 0.997 | locus YER110C, stronger effect = lower value 0.991 | locus YER111C, strain swi4, stronger effect = lower value 1.03 | locus YER155C, strain BEM2 (second series), stronger effect = lower value 0.886 | locus YER155C, strain BEM2, stronger effect = lower value 1 | locus YER167W, strain BCK2, stronger effect = lower value 0.971 | locus YFR010W, strain ubp6, stronger effect = lower value 0.94 | locus YGL078C, strain dbp3, stronger effect = lower value 0.988 | locus YGL086W, strain mad1, stronger effect = lower value 0.976 | locus YGL167C, strain pmr1, stronger effect = lower value 0.977 | locus YGL173C, strain kem1, stronger effect = lower value 0.938 | locus YGL227W, strain vid30, stronger effect = lower value 0.971 | locus YGL240W, strain doc1, stronger effect = lower value 0.941 | locus YGL248W, strain PDE1, stronger effect = lower value 0.959 | locus YGL253W, strain hxk2, stronger effect = lower value 0.976 | locus YGR078C, strain PAC10, stronger effect = lower value 0.976 | locus YGR135W, strain pre9, stronger effect = lower value 0.947 | locus YGR229C, strain SMI1, stronger effect = lower value 0.949 | locus YGR252W, strain gcn5, stronger effect = lower value 0.883 | locus YHR013C, strain ard1, stronger effect = lower value 0.938 | locus YHR027C, strain rpn1, stronger effect = lower value 0.97 | locus YHR030C, strain SLT2, stronger effect = lower value 0.99 and 1.05 | locus YHR079C, strain IRE1 (second series), stronger effect = lower value 0.964 | locus YHR079C, strain IRE1, stronger effect = lower value 1.04 | locus YHR094C, strain hxt1, stronger effect = lower value 0.991 | locus YHR129C, strain ARP1, stronger effect = lower value 0.992 | locus YHR142W, strain chs7, stronger effect = lower value 1 | locus YHR200W, strain rpn10, stronger effect = lower value 0.973 | locus YIL066C, strain RNR3, stronger effect = lower value 0.975 | locus YIL073C, strain SPO22, stronger effect = lower value 0.903 | locus YIL125W, strain kgd1, stronger effect = lower value 0.991 | locus YIR030C, strain dcg1, stronger effect = lower value 0.984 | locus YJL092W, strain hpr5, stronger effect = lower value 0.995 | locus YJL095W, strain BCK1 (second series), stronger effect = lower value 0.995 | locus YJL095W, strain BCK1, stronger effect = lower value 0.929 and 1.04 | locus YJL115W, strain asf1, stronger effect = lower value 0.977 | locus YJL129C, strain trk1, stronger effect = lower value 1.01 | locus YJL134W, strain LCB3, stronger effect = lower value 0.996 | locus YJL154C, strain vps35, stronger effect = lower value 0.97 | locus YJL164C, strain tpk1, stronger effect = lower value 0.965 | locus YJL166W, strain qcr8, stronger effect = lower value 0.961 | locus YJL168C, strain set2, stronger effect = lower value 0.979 | locus YJL187C, strain SWE1 (second series), stronger effect = lower value 0.972 | locus YJL187C, strain SWE1, stronger effect = lower value 0.998 | locus YJR043C, strain POL32, stronger effect = lower value 0.977 | locus YJR066W, strain TOR1, stronger effect = lower value 0.998
